{
  "source": "paper PMC7862700",
  "about": "“An all-to-all approach to the identification of sequence-specific readers for epigenetic DNA modifications on cytosine”",
  "data": [
    {"target": "T1, ELK3 (Homo sapiens, UniProt P41970 1-407)", "T1 sequence": "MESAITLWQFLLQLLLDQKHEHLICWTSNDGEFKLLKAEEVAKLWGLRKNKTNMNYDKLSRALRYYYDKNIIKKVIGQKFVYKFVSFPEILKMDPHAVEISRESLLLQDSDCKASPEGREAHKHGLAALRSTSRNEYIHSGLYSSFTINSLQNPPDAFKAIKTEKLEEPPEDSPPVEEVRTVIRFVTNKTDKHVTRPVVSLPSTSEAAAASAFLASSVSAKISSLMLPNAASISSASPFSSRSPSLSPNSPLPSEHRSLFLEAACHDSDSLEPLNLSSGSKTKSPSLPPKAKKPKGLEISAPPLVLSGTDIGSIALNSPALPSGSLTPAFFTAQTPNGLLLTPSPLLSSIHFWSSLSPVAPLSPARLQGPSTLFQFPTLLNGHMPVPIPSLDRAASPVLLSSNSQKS", "assay": "DAPPL (digital affinity profiling via proximity ligation, sequencing); 10 mM Tris-HCl pH 7.5, 50 mM NaCl, 1 mM DTT, 4% glycerol, room temperature, 30 min; GST-TFs on glutathione beads, 16-mer random dsDNA library, 0.1% formaldehyde crosslink after washing; high values mean tight binding", "conditions": "protein: recombinant; tags: N-terminal GST; dsDNA, one strand shown", "outline": "(§1)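 Binding signal is defined as a hexamer's read frequency for one factor over its frequency for the tag-only sample. To obtain reads, GST-fused human transcription factors were expressed in yeast, captured on glutathione beads, barcoded with DNA and pooled with that sample. Pools met 200 nmole of a 16-mer random double-stranded DNA library in Tris/NaCl/DTT/glycerol buffer for 30 min at room temperature before washing, 0.1% formaldehyde crosslinking, proximity ligation (BsaI/T4 ligase, 1 h, 37 °C), PCR and Illumina NextSeq500 sequencing.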", "values": [
      {"sequence": "ACGTTC", "binding signal": "1.38 fold enrichment (6-mer frequency, TF over GST control)"},
      {"sequence": "AATTAA", "binding signal": "1.31 fold enrichment (6-mer frequency, TF over GST control)"},
      {"sequence": "GTTCCT", "binding signal": "1.77 fold enrichment (6-mer frequency, TF over GST control)"},
      {"sequence": "ACTTAT", "binding signal": "1.5 fold enrichment (6-mer frequency, TF over GST control)"},
      {"sequence": "AATTTA", "binding signal": "1.16 fold enrichment (6-mer frequency, TF over GST control)"},
      {"sequence": "CACGAT", "binding signal": "1.25 fold enrichment (6-mer frequency, TF over GST control)"},
      {"sequence": "CTCTCT", "binding signal": "1.49 fold enrichment (6-mer frequency, TF over GST control)"},
      {"sequence": "GCCTAC", "binding signal": "1.1 fold enrichment (6-mer frequency, TF over GST control)"},
      {"sequence": "GCCTCG", "binding signal": "1.26 fold enrichment (6-mer frequency, TF over GST control)"},
      {"sequence": "AACTAG", "binding signal": "1.11 fold enrichment (6-mer frequency, TF over GST control)"}
    ]},
    {"target": "T2, FEV (Homo sapiens, UniProt Q99581 1-238)", "T2 sequence": "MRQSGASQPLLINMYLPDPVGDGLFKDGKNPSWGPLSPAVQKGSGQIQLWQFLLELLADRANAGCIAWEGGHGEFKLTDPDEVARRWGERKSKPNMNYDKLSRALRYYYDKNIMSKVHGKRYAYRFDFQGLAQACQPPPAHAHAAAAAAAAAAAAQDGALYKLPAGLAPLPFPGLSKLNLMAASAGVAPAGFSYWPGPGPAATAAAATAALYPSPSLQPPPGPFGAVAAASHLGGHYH", "assay": "DAPPL (digital affinity profiling via proximity ligation, sequencing); 10 mM Tris-HCl pH 7.5, 50 mM NaCl, 1 mM DTT, 4% glycerol, room temperature, 30 min; GST-TFs on glutathione beads, 16-mer random dsDNA library, 0.1% formaldehyde crosslink after washing; high values mean tight binding", "conditions": "protein: recombinant; tags: N-terminal GST; dsDNA, one strand shown", "outline": "as §1", "values": [
      {"sequence": "TTTTCC", "binding signal": "1.74 fold enrichment (6-mer frequency, TF over GST control)"},
      {"sequence": "CGATTA", "binding signal": "1.09 fold enrichment (6-mer frequency, TF over GST control)"},
      {"sequence": "TATTTT", "binding signal": "1.23 fold enrichment (6-mer frequency, TF over GST control)"},
      {"sequence": "TCCTCG", "binding signal": "1.37 fold enrichment (6-mer frequency, TF over GST control)"},
      {"sequence": "GTTGCT", "binding signal": "1.18 fold enrichment (6-mer frequency, TF over GST control)"},
      {"sequence": "TCCGCC", "binding signal": "1.88 fold enrichment (6-mer frequency, TF over GST control)"},
      {"sequence": "TCTCTG", "binding signal": "1.53 fold enrichment (6-mer frequency, TF over GST control)"},
      {"sequence": "TTTAAC", "binding signal": "1.09 fold enrichment (6-mer frequency, TF over GST control)"},
      {"sequence": "ATTGCA", "binding signal": "1.15 fold enrichment (6-mer frequency, TF over GST control)"},
      {"sequence": "ACGTCT", "binding signal": "1.13 fold enrichment (6-mer frequency, TF over GST control)"},
      {"sequence": "TCTACT", "binding signal": "1.39 fold enrichment (6-mer frequency, TF over GST control)"},
      {"sequence": "TCATCC", "binding signal": "1.4 fold enrichment (6-mer frequency, TF over GST control)"},
      {"sequence": "TATCGA", "binding signal": "1.2 fold enrichment (6-mer frequency, TF over GST control)"},
      {"sequence": "CTACTC", "binding signal": "1.37 fold enrichment (6-mer frequency, TF over GST control)"},
      {"sequence": "AATTAC", "binding signal": "1.25 fold enrichment (6-mer frequency, TF over GST control)"},
      {"sequence": "TCTGGC", "binding signal": "1.16 fold enrichment (6-mer frequency, TF over GST control)"},
      {"sequence": "CCCGAC", "binding signal": "1.38 fold enrichment (6-mer frequency, TF over GST control)"},
      {"sequence": "CAAGAT", "binding signal": "1.02 fold enrichment (6-mer frequency, TF over GST control)"},
      {"sequence": "TTAGCA", "binding signal": "1.23 fold enrichment (6-mer frequency, TF over GST control)"},
      {"sequence": "CATTTG", "binding signal": "1.21 fold enrichment (6-mer frequency, TF over GST control)"},
      {"sequence": "TCTTCT", "binding signal": "1.16 fold enrichment (6-mer frequency, TF over GST control)"},
      {"sequence": "AATCCT", "binding signal": "1.32 fold enrichment (6-mer frequency, TF over GST control)"},
      {"sequence": "CCCCCT", "binding signal": "1.18 fold enrichment (6-mer frequency, TF over GST control)"},
      {"sequence": "ACATCC", "binding signal": "3.7 fold enrichment (6-mer frequency, TF over GST control)"},
      {"sequence": "TTTTGT", "binding signal": "1.33 fold enrichment (6-mer frequency, TF over GST control)"},
      {"sequence": "ACATAA", "binding signal": "1.04 fold enrichment (6-mer frequency, TF over GST control)"},
      {"sequence": "TTCTCG", "binding signal": "1.35 fold enrichment (6-mer frequency, TF over GST control)"},
      {"sequence": "AAATCT", "binding signal": "1.29 fold enrichment (6-mer frequency, TF over GST control)"},
      {"sequence": "TTCTCC", "binding signal": "1.63 fold enrichment (6-mer frequency, TF over GST control)"},
      {"sequence": "CTTGCG", "binding signal": "1.32 fold enrichment (6-mer frequency, TF over GST control)"},
      {"sequence": "ACGTTC", "binding signal": "1.3 fold enrichment (6-mer frequency, TF over GST control)"},
      {"sequence": "AATTAA", "binding signal": "1.14 fold enrichment (6-mer frequency, TF over GST control)"},
      {"sequence": "GTTCCT", "binding signal": "1.75 fold enrichment (6-mer frequency, TF over GST control)"},
      {"sequence": "ACTTAT", "binding signal": "1.34 fold enrichment (6-mer frequency, TF over GST control)"},
      {"sequence": "AATTTA", "binding signal": "1.16 fold enrichment (6-mer frequency, TF over GST control)"},
      {"sequence": "CACGAT", "binding signal": "1.23 fold enrichment (6-mer frequency, TF over GST control)"},
      {"sequence": "CTCTCT", "binding signal": "1.67 fold enrichment (6-mer frequency, TF over GST control)"},
      {"sequence": "GCCTAC", "binding signal": "1.2 fold enrichment (6-mer frequency, TF over GST control)"},
      {"sequence": "GCCTCG", "binding signal": "1.25 fold enrichment (6-mer frequency, TF over GST control)"},
      {"sequence": "AACTAG", "binding signal": "1.14 fold enrichment (6-mer frequency, TF over GST control)"}
    ]}
  ]
}
